Assay outcomes from PubChem.
CYP2C19 act: human CYP2C19 activators, primary screen, biochemical, luminescence. recombinant CYP2C19, luciferin-H EGE luminescence; hits give high values; 0 = fully inhibited enzyme, 1 = untreated enzyme. activation factor at 5 µM. AID 1025, 2008. Cytochrome P450 2C19 (Homo sapiens), P33261. 96,000 tested, under 10 active;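 active means activation factor of at least 2 at 5 µM in the primary screen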;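 further: 0 = wells with 2.5 mM tranylcypromine and 1 = vehicle-only wells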
Target sequence (P33261 whole entry, looked up): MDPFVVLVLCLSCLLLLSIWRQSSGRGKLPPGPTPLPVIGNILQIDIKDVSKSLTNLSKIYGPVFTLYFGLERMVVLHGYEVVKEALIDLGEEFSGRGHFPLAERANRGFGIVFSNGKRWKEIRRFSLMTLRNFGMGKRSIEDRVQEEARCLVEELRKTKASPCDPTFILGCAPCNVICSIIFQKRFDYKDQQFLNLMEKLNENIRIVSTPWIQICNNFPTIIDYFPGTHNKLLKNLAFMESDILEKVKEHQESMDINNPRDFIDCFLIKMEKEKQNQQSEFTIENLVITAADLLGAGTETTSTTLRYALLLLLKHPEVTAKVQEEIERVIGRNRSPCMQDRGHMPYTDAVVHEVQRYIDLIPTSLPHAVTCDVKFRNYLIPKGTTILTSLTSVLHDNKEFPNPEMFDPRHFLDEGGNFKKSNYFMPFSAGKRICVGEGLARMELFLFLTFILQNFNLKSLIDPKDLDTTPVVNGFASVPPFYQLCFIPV
CYP2C9 inh: blockers of cytochrome P450 2C9 activity – biochemical, luminescence, ADME assay, primary screen | CYP2C9 Supersomes, luciferin-H conversion | P11712 | AID 777, 2007 | hit rate 20% among 96,000 | inhibition, % at 5 µM;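 active means blocking of liver enzyme CYP2C9 beyond about 50% at 5 µM, limit read from the data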
CYP2C19 inh: blockers of cytochrome P450 2C19 activity – biochemical, luminescence, ADME assay, primary screen; hit rate 21% among 96,000; CYP2C19 Supersomes, luciferin-H EGE luminescence, 30 min; P33261; inhibition, % at 5 µM;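 active means CYP2C19 inhibition above a set limit at 5 µM in the primary screen, cut at about 50% in these data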;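 further: plate controls were negative control wells for no effect and 2.5 mM tranylcypromine positive control for full effect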
CYP2C9 act: human CYP2C9 activators, primary screen, biochemical, luminescence. Cytochrome P450 2C9 (Homo sapiens), P11712. recombinant CYP2C9, luciferin-H conversion; hits give high values; factor 1 = untreated enzyme, 0 = blocked. activation factor at 5 µM. hit rate 1.4% among 96,000. AID 1024, 2008;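 active means activation factor of 2 or more for CYP2C9 at a 5 µM dose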;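 further: 0 = sulfaphenazole-blocked wells and 1 = vehicle-only wells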
Measles CPE: compounds protecting cells from measles virus cytopathic effect, primary screen, measles RdRp inhibitor project, single point, MLSMR library, absorbance; Measles virus-infected cells, CPE protection; hit rate 1.5% among 140,000; protection (pct of control), % at 4 µM; in the data active means protection mostly above about 24%, no sharp cut-off; inactive means mostly below about 26%
* marks the source's active call; other numbers are inactive results; x = no result given. The list is not random: actives were taken first. Their share in the collection is about 22%.

SMILES	CYP2C19 act	CYP2C9 inh	CYP2C19 inh	CYP2C9 act	Measles CPE
CC(=O)N1CCc2cc(S(=O)(=O)CCC(=O)Nc3ccc4c(c3)OCCO4)ccc21	0.9	4.1	11.9	1	4.5
O=C(/C=C/c1ccc(S(=O)(=O)N2CCOCC2)cc1)NC(=S)Nc1ccc(N2CCOCC2)cc1	x	x	x	x	16.0
Cc1cccc2c(C(=O)O)c3c(nc12)CCCCC3	0.9	2.4	8.7	1	6.0
O=c1cc(N2CCCCC2)nc2n1CCCS2	0.9	-2.3	5.2	1	8.5
Cc1ccc(NS(=O)(=O)c2cc(C(N)=O)ccc2C)cc1	0.1	67.2*	93.9*	0.3	5.4
O=C(CCCCCn1c(=O)[nH]c2ccsc2c1=O)N1CCCCC1	x	x	x	x	33.0
Cc1c(C(=O)NCC2CCCO2)oc2ccc(S(=O)(=O)N3CCCCC3)cc12 (configuration not stated)	x	x	x	x	19.6
O=C(COC(=O)c1ccc(S(=O)(=O)N2CCOCC2)cc1)Nc1nc(-c2ccccc2)cs1	1.1	-16.2	-14.4	1.2	x
CCCN(CCC)S(=O)(=O)c1cccc(C(=O)Nc2ccc3c(c2)OCO3)c1	0.6	63.0*	42.9	0.4	6.4
COC(=O)c1ccc(OCCn2cnc3ccccc3c2=O)cc1	0.7	25.2	28.6	0.7	7.6
O=C(C1CC1)N1CCC(c2nc(-c3ccc(S(=O)(=O)N4CCCC4)cc3)no2)CC1	0.8	37.0	20.3	0.6	7.9
COc1cccc(-c2nc(-c3ccccn3)no2)c1	0.2	39.3	75.2*	0.6	0.8
O=C(CSc1nnc(-c2cccs2)o1)N1CCc2ccccc21	0.8	-14.2	23.9	1.1	14.6
Cc1ccc2c(N)c(C)ccc2c1	0.3	11.3	66.6*	0.9	18.1
FC(F)(F)c1cccc(NC(=S)NNC(=S)NCc2ccccc2)c1	0.9	75.4*	11.8	0.2	3.1
CC1CCc2nc(NC(=O)CN3CCN(c4ccccc4)CC3)sc2C1 (configuration not stated)	0.9	7.9	7.8	0.9	3.9
c1ccc(N2CCN(c3nc(NCc4ccco4)c4ccccc4n3)CC2)cc1	0	90.9*	96.0*	0.1	-0.7
CCSc1nnc(NC(=O)c2cccc3ccccc23)s1	1	14.7	3.3	0.9	10.5
O=C(CCCCCn1c(SCC(=O)c2ccccc2)nc2ccccc2c1=O)NCc1ccco1	0.2	97.6*	82.5*	0	5.2
COc1cc2[nH]c(=O)n(Cc3ccc(C(=O)NCC4CCCO4)cc3)c(=O)c2cc1OC (configuration not stated)	0.9	17.7	5.0	0.8	7.2
CCCNc1nc(OC(C(F)(F)F)C(F)(F)F)nc(OC(C(F)(F)F)C(F)(F)F)n1	0.9	16.6	11.4	0.8	20.1
COc1ccccc1OCCSc1nnnn1C1CCCCC1	x	x	x	x	9.9
COC(=O)c1ccc(Cl)c(NS(=O)(=O)c2ccc3c(c2)OCCO3)c1	0.1	37.1	86.8*	0.6	-1.2
CC1=CC(=O)N(c2cccc(C(F)(F)F)c2)C1c1ccc(Cl)cc1 (configuration not stated)	0.3	40.0	70.1*	0.6	3.9
COC(=O)CSc1nnc(-c2ccccc2OC)o1	0.9	-5.0	7.7	1.1	4.9
SMILES	CYP2C19 act	CYP2C9 inh	CYP2C19 inh	CYP2C9 act	Measles CPE
CC(=O)c1ccc(OC(C)C)c(CSc2nc(O)cc(=O)[nH]2)c1	1.1	59.4*	-7.8	0.4	4.0
CC(C)Cn1c(O)c2ccc(C(=O)N=NC(=O)c3cccnc3)cc2c1O	x	x	x	x	7.2
O=C(CCc1ccc(S(=O)(=O)NCCc2ccccc2)cc1)Nc1ccc2c(c1)OCO2	0.1	84.2*	90.3*	0.2	6.7
COC(=O)c1ccccc1N1C(=O)C2C(C1=O)[C@H]1C=C[C@@H]2C1 (some centres not stated)	0.7	14.8	25.1	0.9	101.0*
COC(=O)c1ccc(NC(=O)CSc2n[nH]c(-c3ccncc3)n2)cc1	0.6	94.6*	39.9	0.1	5.6
CSc1ccc(Cl)c(C(=O)OCC(=O)NC2CC2)c1	0.8	-6.3	22.9	1.1	9.0
Cc1ccc(N2CC(C(=O)N3CCc4ccccc4C3)CC2=O)cc1 (configuration not stated)	0.6	66.8*	36.8	0.3	5.4
CCOC(=O)COc1c(OC)cc(Cl)cc1C1Nc2ccccc2C(=O)N1c1ccc(F)cc1 (configuration not stated)	0.3	90.5*	67.2*	0.1	8.5
Cc1cc(NC(=O)CSc2nc(C(C)C)nc3sc4c(c23)CCCC4)no1	0.2	75.6*	79.7*	0.2	6.8
Cc1cccc2sc(NC(=O)CCNS(=O)(=O)c3cccs3)nc12	0.2	77.8*	82.0*	0.2	6.8
Cc1nnc(-n2cnc3ccccc32)c2ccccc12	1	-10.8	-3.9	1.1	13.1
CNc1cc(CSC)nc(SCc2ccc(Cl)cc2Cl)n1	1.1	-0.6	-6.3	1	26.4*
CCC(CC)C(=O)N1CCCC(c2nc(-c3cccs3)no2)C1 (configuration not stated)	1	-2.1	-2.3	1	12.4
C[C@@H]1NC(=O)[C@H](CC(N)=O)NC(=O)c2cc([N+](=O)[O-])cc(I)c2OCC[C@@H](C(=O)NC(CC(=O)O)C(N)=O)NC1=O (some centres not stated)	x	x	x	x	10.7
CCNC(=O)c1ccccc1NC(=O)c1cccc(S(=O)(=O)N2CCC(C)CC2)c1	0.4	68.4*	59.4*	0.3	28.7
CCOC(=O)c1c(/N=C/c2cc([N+](=O)[O-])ccc2O)sc(C)c1C	x	x	x	x	22.5
CN(C)c1ccc(NC(=O)c2cccc(N3C(=O)C4C5C=CC(C5)C4C3=O)c2)cc1 (configuration not stated)	x	x	x	x	3.9
CCc1c(C)nc2ncnn2c1N1CCCC(C(=O)NCc2ccco2)C1 (configuration not stated)	0.9	43.5	7.3	0.6	9.5
CCCC(=O)Nc1cccc(-c2nc3ccccc3o2)c1	0.9	26.5	9.0	0.7	19.3
Cc1ccc(NC(=O)c2cc3c(=O)oc4ccccc4c3s2)nc1	x	x	x	x	18.2
CCN(c1c(C)n(C)n(-c2ccccc2)c1=O)S(C)(=O)=O	1	-8.0	0.0	1.1	20.6
CC12CCC(C(=O)NCc3ccccc3)(OC1=O)C2(C)C (configuration not stated)	1.1	-24.9	-7.9	1.2	4.2
Cc1ccc(C=Nc2cc([N+](=O)[O-])ccc2C)s1	x	x	x	x	4.5
O=C(CCNS(=O)(=O)c1ccccc1F)NCc1ccc2c(c1)OCO2	0.3	28.3	70.0*	0.7	5.1
CC(C)N(C(=O)CSc1nnnn1C1CCCC1)C(C)C	0.2	28.2	80.6*	0.7	4.6
CCOc1ccc(S(=O)(=O)Nc2cccc(N(C)S(C)(=O)=O)c2)cc1	0.1	-19.7	92.6*	1.2	7.4
Cc1ccc(-n2nnnc2C(Cl)c2nnnn2-c2ccc(C)cc2)cc1	x	x	x	x	4.3
Cc1cc2ccccn2c1C(=O)c1ccc(Cl)cc1	0.8	2.7	16.2	1	4.6
O=c1cc(Nc2ccc3c(c2)OCCO3)[nH]c(=O)n1Cc1ccc(F)cc1	x	x	x	x	20.5
